Experimental data reported in PubChem BioAssay (Tox21).
Several values for one entry are separate records, joined by “and”; a condition that tells them apart may be missing. Equal values may be shown once. Results filed as inconclusive are left out. A call without a number means that no potency is given here. Where a structure was tested more than once in an assay, its records may differ in their call. Activity calls are given as the source filed them. The call rests on the fitted dose curve; in most records, active means well fitted curve in the direction sought with a large enough effect in the repeat runs; inconclusive means weak or mixed curves; inactive means no such curve, though single readings can be large; an effect the other way counts as inactive or inconclusive.

Biological target: Aromatase (Homo sapiens) (UniProt P11511)
Assay: qHTS assay to identify aromatase inhibitors (AID 743083)
Settings: MCF-7 aro ERE, testosterone-driven ERE luciferase, 24 h; series mostly up to 70.3 µM
Further: nearly all actives have a fitted effect of over 55% in size.
Potency means the concentration at half of the fitted maximal effect.

Aromatase (Homo sapiens), sequence (P11511 whole entry, looked up): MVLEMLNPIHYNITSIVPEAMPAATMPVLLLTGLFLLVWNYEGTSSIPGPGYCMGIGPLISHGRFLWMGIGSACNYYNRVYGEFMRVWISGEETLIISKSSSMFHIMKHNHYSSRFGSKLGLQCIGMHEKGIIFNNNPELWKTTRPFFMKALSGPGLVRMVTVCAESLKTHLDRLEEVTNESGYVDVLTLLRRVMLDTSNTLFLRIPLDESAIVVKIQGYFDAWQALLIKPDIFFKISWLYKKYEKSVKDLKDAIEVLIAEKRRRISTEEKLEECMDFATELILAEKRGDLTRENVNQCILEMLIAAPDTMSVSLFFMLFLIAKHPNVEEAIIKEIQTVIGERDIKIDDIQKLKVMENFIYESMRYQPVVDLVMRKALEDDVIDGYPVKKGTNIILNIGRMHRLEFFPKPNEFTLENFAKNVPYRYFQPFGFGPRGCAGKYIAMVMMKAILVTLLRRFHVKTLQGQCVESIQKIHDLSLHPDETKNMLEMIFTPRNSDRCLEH

SMILES	Potency
OC[C@H]1O[C@H](O[C@H]2O[C@H](CO)[C@@H](O)[C@H](O)[C@H]2O)[C@H](O)[C@@H](O)[C@@H]1O	inactive
CN1CCN2c3ccccc3Cc3ccccc3C2C1 (centres undefined)	inactive
C/C=C/C=C/COC(=O)C(C)C	68.6 µM (active)
O=C1CCc2ccc(OCCCCN3CCN(c4cccc(Cl)c4Cl)CC3)cc2N1	inactive
CN(C)Cc1cc(C(C)(C)C)c(O)c(C(C)(C)C)c1	inactive
Cc1cc(C(C)(C)C)cc(C)c1CC1=NCCN1	inactive
Cc1cc(C)c(/C=C2\C(=O)Nc3ccccc32)[nH]1	inactive
Cc1ccc(N/N=c2\c(=O)cc/c(=N\Nc3ccc(S(=O)(=O)O)cc3)c2=O)c(C)c1	inactive
Nc1ccc(NCCO)c([N+](=O)[O-])c1	inactive
CCOc1ccc2ccccc2c1C(=O)N[C@@H]1C(=O)N2[C@@H]1SC(C)(C)[C@@H]2C(=O)O	inactive
CC(C)CCOC(=O)/C=C/c1ccccc1	inactive
C[C@H]1NCc2cc(-c3ccc4c(=O)c(C(=O)O)cn(C5CC5)c4c3OC(F)F)ccc21	inactive
CCCCCCCCCCCCCCCC[N+](C)(C)CC	9.44 µM (active) and 8.66 µM (active)
CN1CCCCC1CCN1c2ccccc2Sc2ccc(S(C)=O)cc21 (centres undefined)	inactive
Nc1cc(Cl)c(O)c(Cl)c1	inactive
O=c1c(O)c(-c2ccc(O)cc2O)oc2cc(O)cc(O)c12	inactive
COCCOc1cc2cc(C(=O)NC3CCN(C(C)C)CC3)n(CC(=O)Nc3ccc(Cl)cn3)c2cn1	inactive
Cl[Si](Cl)(c1ccccc1)c1ccccc1	inactive
CC(C)(C)c1ccc(C(O)CCCN2CCC(C(O)(c3ccccc3)c3ccccc3)CC2)cc1 (centres undefined)	inactive and 29.8 µM (active)
NC(=S)NC(N)=S	inactive
CCCCC/C=C\C/C=C\CCCCCCCC(=O)O	inactive
O=C(O)c1cc(O)c2ccccc2c1O	9.69 µM (active)
CCCCCCCCCCCCCC[N+](C)(C)Cc1ccccc1	29.8 µM (active) and 13.9 µM (active)
COc1cccc2c1C(=O)c1c(O)c3c(c(O)c1C2=O)C[C@@](O)(C(C)=O)C[C@@H]3O[C@H]1C[C@H](N)[C@H](O)[C@H](C)O1	3.76 µM (active) and 615 nM (active)

System: not listed separately
Assay: qHTS assay to identify aromatase inhibitors - cell viability counter screen (AID 743084);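 further: cells stimulated with testosterone during compound exposure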
Settings: MCF-7 aro ERE viability, CellTiter-Fluor, 24 h; series mostly up to 70.3 µM

SMILES	Potency
Oc1cc(Cl)cc(Cl)c1Cl	inactive
OC[C@H]1O[C@H](O[C@H]2O[C@H](CO)[C@@H](O)[C@H](O)[C@H]2O)[C@H](O)[C@@H](O)[C@@H]1O	inactive
CN1CCN2c3ccccc3Cc3ccccc3C2C1 (centres undefined)	inactive
CCCCCC(C)OC(=O)COc1ccc(Cl)c2cccnc12 (centres undefined)	inactive
O=C1CCc2ccc(OCCCCN3CCN(c4cccc(Cl)c4Cl)CC3)cc2N1	inactive
CN(C)Cc1cc(C(C)(C)C)c(O)c(C(C)(C)C)c1	inactive
Cc1cc(C(C)(C)C)cc(C)c1CC1=NCCN1	inactive
Cc1cc(C)c(/C=C2\C(=O)Nc3ccccc32)[nH]1	inactive
Cc1ccc(N/N=c2\c(=O)cc/c(=N\Nc3ccc(S(=O)(=O)O)cc3)c2=O)c(C)c1	27.3 µM (active)
O=C(c1ccc(O)c(O)c1)c1ccc(O)cc1O	inactive
CCOc1ccc2ccccc2c1C(=O)N[C@@H]1C(=O)N2[C@@H]1SC(C)(C)[C@@H]2C(=O)O	inactive
CC(C)CCOC(=O)/C=C/c1ccccc1	inactive
C[C@H]1NCc2cc(-c3ccc4c(=O)c(C(=O)O)cn(C5CC5)c4c3OC(F)F)ccc21	inactive
CCCCCCCCCCCCCCCC[N+](C)(C)CC	21.1 µM (active) and 48.7 µM (active)
CN1CCCCC1CCN1c2ccccc2Sc2ccc(S(C)=O)cc21 (centres undefined)	inactive
Nc1cc(Cl)c(O)c(Cl)c1	inactive
O=S(=O)(O)c1ccc(N=Nc2c(O)ccc3ccccc23)cc1	17.2 µM (active)
O=[N+]([O-])c1ccc(O)cc1C(F)(F)F	68.6 µM (active)
COCCOc1cc2cc(C(=O)NC3CCN(C(C)C)CC3)n(CC(=O)Nc3ccc(Cl)cn3)c2cn1	inactive
Cl[Si](Cl)(c1ccccc1)c1ccccc1	inactive
CC(C)(C)c1ccc(C(O)CCCN2CCC(C(O)(c3ccccc3)c3ccccc3)CC2)cc1 (centres undefined)	inactive
NC(=S)NC(N)=S	inactive
CCCCC/C=C\C/C=C\CCCCCCCC(=O)O	inactive
O=C(Nc1ccc2c(O)c(N=Nc3ccc(N=Nc4ccc(S(=O)(=O)O)cc4)cc3)c(S(=O)(=O)O)cc2c1)c1ccccc1	8.63 µM (active)
O=C(O)c1cc(O)c2ccccc2c1O	15.4 µM (active)
Cc1cc(C(C)(C)C)c(O)c(C)c1Cn1c(=O)n(Cc2c(C)cc(C(C)(C)C)c(O)c2C)c(=O)n(Cc2c(C)cc(C(C)(C)C)c(O)c2C)c1=O	inactive
CC(N=C(NC#N)Nc1ccncc1)C(C)(C)C (centres undefined)	inactive
COc1cc(S(=O)(=O)O)c(C)cc1N=Nc1c(O)ccc2cc(S(=O)(=O)O)ccc12	8.63 µM (active)
CCCCCCCCCCCCCC[N+](C)(C)Cc1ccccc1	inactive and 24.7 µM (active)
COc1cccc2c1C(=O)c1c(O)c3c(c(O)c1C2=O)C[C@@](O)(C(C)=O)C[C@@H]3O[C@H]1C[C@H](N)[C@H](O)[C@H](C)O1	10.6 µM (active) and 8.69 µM (active)
